Structures are written as SMILES. Among all 150,000 compounds or so, about 6,500 (4.3%) were called active. Not shown: some 12% with an inconclusive outcome. Shown is part of a subset that was picked to be rich in actives. Unmarked numbers belong to inactive results. The call rests on the fitted dose curve; in most records, active means well fitted inhibition curve with a large enough effect (not every such curve was filed as active); inconclusive means small, poorly fitted or top-dose-only effect, or another doubt; inactive means no such curve, though single readings can be large or run the other way.

The values below come from PubChem BioAssay AID894 (National Center for Advancing Translational Sciences (NCATS), 2007).
On the % scale 0 is the no-effect control and ±100 the full control effect; potency means the concentration at half of the fitted maximal effect.

For the assay, the target named is 15-hydroxyprostaglandin dehydrogenase [NAD(+)] (Homo sapiens) (UniProt P15428). The assay can be described thus: qHTS Assay for Inhibitors of HPGD (15-Hydroxyprostaglandin Dehydrogenase). The following applies: purified HPGD, NADH fluorescence kinetic, PGE2 substrate; activity change, negative = inhibition: stronger effect = lower value. An excerpt: Human 15-Hydroxyprostaglandin dehydrogenase (HPGD) catalyzes the inactivation of prostaglandin E2, and plays a major role in cancer biology by antagonizing the oncogenic potential of cyclooxygenase type 2 (COX2). Assays are available, based on absorbance/fluorescence increase of NADH with the substrate 15-OH prostaglandin E2. References 1. Myung SJ, Rerko RM, Yan M, Platzer P, Guda K, Dotson A, Lawrence E, Dannenberg AJ, Lovgren AK, Luo G, Pretlow TP, Newman RA, Willis J, Dawson D, Markowitz SD. 15-Hydroxyprostaglandin dehydrogenase is an in vivo suppressor of colon tumorigenesis. […] 2. Yan M, Rerko RM, Platzer P, Dawson D, Willis J, Tong M, Lawrence E, Lutterbaugh J, Lu S, Willson JK, Luo G, Hensold J, Tai HH, Wilson K, Markowitz SD. 15-Hydroxyprostaglandin dehydrogenase, a COX-2 oncogene antagonist, is a TGF-beta-induced suppressor of human gastrointestinal cancers. Proc Natl Acad Sci U S A. 2004 Dec 14;101(50):17468-73. 3. Yang L, Amann JM, Kikuchi T, Porta R, Guix M, Gonzalez A, Park KH, Billheimer D, Arteaga CL, Tai HH, Dubois R, Carbone DP, Johnson DH. Inhibition of Epidermal Growth Factor Receptor Signaling Elevates 15-Hydroxyprostaglandin Dehydrogenase in Non-Small-Cell Lung Cancer. Cancer Res. 2007 Jun 15;67(12):5587-5593. Inhibition of HPGD activity was screened by utilizing prostaglandin as an electron donor and NAD+ as an electron acceptor/cofactor. An increase in the fluorescence intensity due to conversion of NAD+ to NADH was used to measure the enzyme activity. NIH Chemical Genomics Center [NCGC] Structural Genomics Consortium [SGC]
15-hydroxyprostaglandin dehydrogenase [NAD(+)] (Homo sapiens), sequence (P15428 whole entry, looked up): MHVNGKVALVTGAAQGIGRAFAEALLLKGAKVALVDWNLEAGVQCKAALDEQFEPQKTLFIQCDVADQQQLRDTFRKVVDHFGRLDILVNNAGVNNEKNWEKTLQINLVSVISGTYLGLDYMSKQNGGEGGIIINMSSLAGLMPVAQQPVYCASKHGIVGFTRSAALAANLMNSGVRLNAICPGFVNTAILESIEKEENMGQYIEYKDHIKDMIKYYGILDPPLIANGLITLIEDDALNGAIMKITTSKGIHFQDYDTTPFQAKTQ
Buffer: 50 mM Tris-HCl, 0.01% Tween 20, pH 8. Enzyme Buffer: 50 mM Tris-HCl, 0.5 mM NAD+ and 0.01% Tween 20, pH 8. Reagents/Controls: Buffer in columns 3 and 4 as negative control (no enzyme). Substrate/cofactor solution: 1 mM NAD+ and 30 uM prostaglandin (Sigma, prostaglandin E2, # P5640) final concentrations dispensed throughout the plate. Enzyme: 20 nM HPGD final concentration in columns 1, 2, 5-48. Column 1 and 2 is neutral (100% activity). A titration of control inhibitor GW5074 (G6416 Sigma-Aldrich, St. Louis, MO) top concentration 10 mM in DMSO, then 1:2 dilution for a total of 16 concentrations in duplicate) was pin-transferred into column 2. Assay Steps: Three uL of enzyme were dispensed to 1536-well Greiner black solid bottom plates. Compounds and control inhibitor (23 nL) were transferred via Kalypsys PinTool. The plates were incubated for 15 min at room temperature, and then 1 uL of substrate/cofactor solution was added to start the reaction. The plates were immediately transferred to and read 5 times every 30 seconds on ViewLux High-throughput CCD imager (Perkin-Elmer) using 360 nm excitation and 450 nm emission fluorescence protocol. The fluorescence intensity difference between the last and the first time points was used to compute reaction progress.
`O=C(CN1CCN(c2ccc(Cl)cc2)CC1)N1CCCC1`: the activity change, negative = inhibition was -1.51%. `O=C(Cc1ccc(-c2ccccc2)cc1)NC(c1ccccc1)c1ccccc1`: the Potency was 12.6 µM (active). Take `CCCCCCOC(=O)NCC(O)c1ccccc1` (configuration not stated): the activity change, negative = inhibition was -19.8%. For the compound `Cn1ncc(Br)c1C(=O)NCc1cccs1`, the Potency was 15.8 µM (active). For `O=C1c2ccccc2C(O)N1Cc1ccccc1` (configuration not stated), the activity change, negative = inhibition is -28.7%. Same read-out and setting: in the case of `CC1CCCCN1S(=O)(=O)c1ccc(S(=O)(=O)N(CC(=O)Nc2ccccc2)Cc2cccs2)cc1` (configuration not stated) it was -10.3%.

`Cc1ccc2[nH]c(=O)c(CC=C(Cl)Cl)c(C)c2c1`: the activity change, negative = inhibition is -6.58%. Consider `N#CC1=C(N)N(c2ccccc2)C2=C(C(=O)CCC2)C1c1ccccc1` (configuration not stated), for which the activity change, negative = inhibition was -8.89%.

With `CC1CCN(C(=O)c2ccc(CSc3ccc(Cl)cc3)cc2)CC1`, the Potency was 0.891 µM (active). For `Cc1c(Br)cc(C(=O)N2CCCCCC2)c(C)c1C`, the Potency is 14.1 µM (active). For `COc1ccccc1C1SCCN1C(=O)c1ccc([N+](=O)[O-])cc1` (configuration not stated), the activity change, negative = inhibition was -2.04%. `CC(C)OC(=O)c1sc2nc3c(cc2c1N)C(=O)CCC3`: the Potency is 28.2 µM (active).

In the case of `CCOC(=O)C1Sc2[nH]c(=O)sc2C(c2ccc(Cl)cc2)C1C(=O)OCC` (configuration not stated), the Potency is 3.98 µM (active).

On to `Cc1cn(C2OC[C@@H](O)[C@@H]2CO)c(=O)[nH]c1=O` (some centres not stated), for which the activity change, negative = inhibition was -7.64%.

On to `C[C@@H](O)c1nc2ccccc2n1N`, for which the activity change, negative = inhibition is -7.02%. The same measure, in the same setting: the value for `Cc1cc(C)cc(NC(=S)NCCCN2CCOCC2)c1` was -3.2%. Take `COc1ccc(S(=O)(=O)NC(C)C(=O)Nc2cccc([N+](=O)[O-])c2)cc1` (configuration not stated): the activity change, negative = inhibition is -10.4%. For the compound `COCCCNC(=O)COc1cc(C)c(Cl)c(C)c1`, the activity change, negative = inhibition is -21.9%. Turning to `Cc1cccc(C(=O)N2CCCN(C(=O)c3cccc(C)c3)CC2)c1`, the activity change, negative = inhibition is 4.89%. Regarding `CCc1ccc(C2C(C#N)=C(N)N(N(C)C)C3=C2C(=O)CCC3)s1` (configuration not stated), the activity change, negative = inhibition was -10.8%. Same read-out and setting: in the case of `COc1ccc(-c2csc(NC(=O)COC(=O)Cc3ccc(Cl)cc3Cl)n2)cc1` it was -9.05%. As to `CCN(CC)c1ccc(/C=N/Nc2nc(C)cc(C)n2)c(O)c1`, the Potency was 20 µM (active). For `COc1cc(/C=C(/NC(=O)c2ccc(Cl)cc2Cl)C(=O)O)cc(OC)c1OC`, the activity change, negative = inhibition was -5.89%.

For `COc1ccc(C(=O)NNC(=S)NC(=O)c2ccccc2[N+](=O)[O-])cc1`, the activity change, negative = inhibition was -1.33%. The same measure, in the same setting: the value for `O=C(N/N=C\c1ccc(Br)cc1)c1ccc(Cn2cccn2)o1` was -5.99%; that for `Cc1cccc(NC(=O)c2sc3nc4c(c(-c5ccco5)c3c2N)CCC4)c1` was -21.6%. Turning to `CCNc1nc(-c2cc3ccccc3o2)cs1`, the activity change, negative = inhibition is -4.63%.

On to `CC(=O)Nc1ccc(S(=O)(=O)Nc2nc3n(n2)C(c2ccccc2)CC(=O)N3)cc1` (configuration not stated), for which the activity change, negative = inhibition was -6.58%. Still for that read-out and setting: in the case of `Cc1ccnc(SCCn2c(Br)nc3c2c(=O)[nH]c(=O)n3C)n1` it was -9.47%. As for `Cc1cc(C)n(C(=O)CCNC(=O)c2ccccc2Cl)n1`, the Potency was 15.8 µM (active). In the case of `Cc1cccc(C(=O)NC(=S)N2CCN(c3ccc([N+](=O)[O-])cc3)CC2)c1`, the activity change, negative = inhibition is -19.1%. With `Cc1ccc(C(=O)N/N=C/c2sc(=O)n(Cc3cccc(C(=O)O)c3)c2Cl)cc1`, the Potency was 28.2 µM (active).

`COCCCNC(=S)NC(=O)c1ccccc1`: the activity change, negative = inhibition is -5.04%. The same measure, in the same setting: in the case of `Cc1ccc(Cn2nnc3c(=O)n(CC(=O)N4CCCCC4)cnc32)cc1` it was -22%; in that of `CC(=O)NC1=NN(C(C)=O)C(C)(c2ccc(C)cc2)S1` (configuration not stated), -5.01%; in that of `Cc1ccc(C)c(NC(CC(=O)c2ccccc2)C(=O)OCC(=O)c2cccs2)c1` (configuration not stated), -4.17%. In the case of `O=C(c1ccc(CSc2ccccc2)cc1)N1CCCCCC1`, the Potency was 0.316 µM (active). Take `CC1=C(C)CC2C(=O)N(c3cccc4ccccc34)C(=O)C2C1` (configuration not stated): the Potency was 25.1 µM (active). For `CC(C)(C)c1nc(NCC2CCCO2)c2nnn(Cc3ccccc3)c2n1` (configuration not stated), the activity change, negative = inhibition is -9.49%. On the same count and under the same terms, the value for `O=C(Cc1ccc(-n2c(=O)c3sccc3n(Cc3ccc(F)cc3)c2=O)cc1)NCc1ccco1` was -7.92%.

Turning to `COc1ccc(CC(=O)N/N=C(\C)c2ccccn2)cc1`, the activity change, negative = inhibition was -4.24%. The same measure, in the same setting: the value for `CSC(=S)N/N=C/c1c[nH]c2ccccc12` was -6.73%; that for `COc1cc(OC)cc(C(=O)Nc2ccc(S(=O)(=O)Nc3cc(C)on3)cc2)c1` was -20.6%; that for `O=C(OCC(=O)c1c[nH]c2ccccc12)c1cccc(O)c1` was -8.39%.

Turning to `CCCCOc1ccc(C(=O)NCc2ccncc2)cc1`, the activity change, negative = inhibition is -5.73%. As to `COc1cc(OC)cc(C(=O)NCC(=O)OCc2csc(-c3ccccc3)n2)c1`, the activity change, negative = inhibition is -9.37%. For `Cc1ccc(Nc2nnc(SCC(=O)c3cc4ccccc4o3)s2)cc1C`, the activity change, negative = inhibition was -14.9%. On the same count and under the same terms, in the case of `COc1cc(OC)cc(-c2nc3ccccc3c(=O)n2NC(=O)c2cccnc2Cl)c1` it was -8.81%; in that of `N#CC1=C(N)Oc2cc(O)ccc2C1C1CCCCC1` (configuration not stated), -8.6%. The same measure, in the same setting: in the case of `O=C(/C=C/c1ccc([N+](=O)[O-])cc1)NCCSCc1ccco1` it was -22.9%; in that of `CC[C@H](C)[C@@H](NC(=O)O[C@@H]1C(=O)c2cc(OC)ccc2O[C@H]1c1cccc(OC)c1)C(=O)OC`, -14.9%; in that of `COc1ccc(C(C(=O)NC2CCCCC2)N(C(=O)CCl)c2ccccc2Cl)cc1` (configuration not stated), -4.95%. In the case of `COc1cccc(NC(=S)NCc2ccco2)c1`, the Potency was 11.2 µM (active). Consider `c1ccc(-n2ncc3c(N4CCCC4)ncnc32)cc1`, for which the activity change, negative = inhibition is -12.9%. Same read-out and setting: the value for `C=C(C)C(=O)c1ccc(F)cc1` was -9.12%; that for `COc1ccc(N(C(=O)c2cccnc2)S(=O)(=O)c2ccc3c(c2)n(C)c(=O)n3C)cc1` was -4.39%. Same read-out and setting: the value for `Cc1cc(=O)oc(C)c1C(=O)N1CCCCC1` was -2.92%. As for `COc1cccc(N(CC(=O)N2CCc3ccccc3C2)S(C)(=O)=O)c1`, the activity change, negative = inhibition was -5.24%. For `COC(=O)Cc1ccc(N(Cc2ccccc2F)S(=O)(=O)c2ccc(Br)cc2)cc1`, the activity change, negative = inhibition is -19.6%.

For `CN(C)c1cc2c(Nc3ccc4c(cnn4Cc4ccccc4)c3)ncnc2cn1`, the Potency was 12.6 µM (active).

Regarding `N#CC1=C(N)OC2=C(C(=O)CCC2)C1C1CC=CCC1` (configuration not stated), the Potency was 20 µM (active). Consider `COc1ccc(C(=O)Nc2nc(-c3ccc(OC)cc3)c(-c3ccc([N+](=O)[O-])cc3)s2)cc1`, for which the activity change, negative = inhibition is -12.2%.
